Source: PubChem BioAssay (Tox21)
Values without a mark were called inactive. Active and inactive are the calls of the source. Calls come from the whole dose curve; as a rule, active = well fitted curve in the direction sought with a large enough effect in the repeat runs; inconclusive = weak or mixed curves; inactive = flat fitted curve, though single readings scatter.

Assay: qHTS assay to test for compound auto fluorescence at 590 nm (red) in HEK293 cells (AID 720679)
Conditions: red autofluorescence 540/590 nm; series mostly up to 91.3 µM
Source text: National Center for Advancing Translational Sciences [NCATS]
NIH Chemical Genomics Center [NCGC]
U.S. Environmental Protection Agency [EPA]
National Institutes of Environmental Health Sciences [NIEHS]
National Toxicology Program [NTP]
U.S. Food and Drug Administration [FDA]
Compound auto fluorescence often interferes with screening of the compound library against various biological targets and signaling pathways. Some of these compounds may have fluorophoric properties. Such properties may interfere with the assay outputs resulting in false positives and/or negatives. To decrease such complications and ensure the compound activities are relevant in terms of biological response, the Tox21 10K compound library was screened for auto fluorescence.
From the fluorophores used as reporter signals in our screening assays, the auto fluorescence equivalencies of compounds against three fluorophores have been evaluated: Triamterene, Fluorescein and Rose Bengal sodium for blue, green and red fluorescence, respectively. The fluorescence intensities were measured using Excitation/Emission wavelengths at 405/460nm, 485/535nm and 540/590nm for blue, green and red labels, respectively. This assay includes the red fluorescence data.
Tox21 Assay Protocol Summary:
2,000 HEK293 cells in 5 uL of culture medium containing 10% dialyzed FBS per well were dispensed into black wall/clear bottom 1536-well plates using a Multidrop Combi Dispenser (Thermo Scientific). The assay plates were incubated for 4-5 hr at 37C to allow cell attachment to the well bottom, followed by the transfer of 23 nL compound or DMSO vehicle by a pintool work station (Kalypsys, San Diego, CA). After the assay plates were incubated overnight at 37C and 5% CO2, fluorescence intensities in the assay plates were measured by an Envision (PerkinElmer, Shelton, CT) plate reader using three labels for measuring blue, green and red fluorescence at […] 460, 535 and 590nm respectively.
% is set by controls: 0 for no effect and ±100 for the full control effect.

Row | Structure (SMILES) | outcome | fluorescence, % of fluorescent control
1 | C[C@H](CCC(=O)O)[C@H]1CC[C@H]2[C@@H]3[C@H](O)C[C@@H]4C[C@H](O)CC[C@]4(C)[C@H]3CC[C@]12C | inactive | 
2 | CC[C@H](C)[C@H](N)C(=O)O | inactive | 
3 | CCCCOc1ccc(CC(=O)NO)cc1 |  | 0.184% [at 18.6 µM]
4 | CC(=O)/C=C/C1C(C)=CCCC1(C)C (stereo not given) | inactive | 
5 | O=C(c1ccccc1)c1ccc2n1CCC2C(=O)O (stereo not given) | inactive | 
6 | OC(CCN1CCCCC1)(c1ccccc1)C1CCCCC1 (stereo not given) | inactive | 
7 | CC[C@]12CCCN3CCc4c(n(c5ccccc45)C(=O)C1)[C@@H]32 |  | 0.0084% [at 18.6 µM]
8 | CCN(CC)C(C)=O | inactive | 
9 | CC(C)=CCCC(C)CC=O (stereo not given) | inactive | 
10 | C=CC(=O)OCCOC(=O)CCC(=O)O | inactive | 
11 | CCOc1nc2cccc(C(=O)O)c2n1Cc1ccc(-c2ccccc2-c2nn[nH]n2)cc1 | inactive | 
12 | CN(C)CCCOc1nn(Cc2ccccc2)c2ccccc12 |  | 0.312% [at 18.6 µM]
13 | O=C(CC(=O)c1ccccc1)c1ccccc1 | inactive | 
14 | CCCCCCCCCCCCCCCCCBr |  | 0.301% [at 18.6 µM]
15 | S=C(S)NCCNC(=S)S | inactive | 
16 | Cc1ccc(C(C)c2ccc(C)c(C)c2)cc1C | inactive | 
17 | CC1CCc2cc(F)cc3c(=O)c(C(=O)O)cn1c23 (stereo not given) | inactive | 
18 | COc1cc(C(C)(C)C)c(O)c(C(C)(C)C)c1 | inactive | 
19 | CCCCCC/C=C/C=O | inactive | 
20 | CCCCCOC(=O)COc1cc(N2C(=O)C3=C(CCCC3)C2=O)c(F)cc1Cl | inactive | 

Row | Structure (SMILES) | outcome | fluorescence, % of fluorescent control
21 | O=C(c1ccc(O)cc1)c1ccc(O)cc1 | inactive | 
22 | NC(N)=N/N=C/c1c(Cl)cccc1Cl | inactive | 
23 | O=C(O)Cc1cc(I)c(Oc2ccc(O)c(I)c2)c(I)c1 | inactive | 
24 | C1CCC2OC2C1 (stereo not given) | inactive | 
25 | CN(C)CCCNCCCN | inactive | 
26 | Cc1ccc2c(ccc3ccccc32)c1 | inactive | 
27 | NC1CCN(c2nc3c(cc2F)c(=O)c(C(=O)O)cn3-c2ccc(F)cc2F)C1 (stereo not given) | inactive | 
28 | CC(=O)CC(=O)c1ccccc1 | inactive | 
29 | N#CCc1cccc(C(F)(F)F)c1 | inactive | 
30 | O=C(Nc1ccccc1)OCC(CN1CCCCC1)OC(=O)Nc1ccccc1 (stereo not given) |  | 0.0612% [at 18.6 µM]
31 | CCOC(=O)[C@H](CCc1ccccc1)N[C@H]1CCc2ccccc2N(CC(=O)O)C1=O | inactive | 
32 | CNS(=O)(=O)Cc1ccc2[nH]cc(CCN(C)C)c2c1 | inactive | 
33 | CN1CCN(C2=Nc3ccccc3Sc3ccc(Cl)cc32)CC1 | inactive | 
34 | C=C(C)C(=O)OC(C)C | inactive | 
35 | O=C(NN1CCCC1)NS(=O)(=O)c1ccc(Cl)cc1 | inactive | 
36 | CCN(CC)CCc1nc(-c2ccccc2)no1 |  | 0.0464% [at 18.6 µM]
37 | CC[C@@H]1C[C@H](N(Cc2cc(C(F)(F)F)cc(C(F)(F)F)c2)C(C)=O)c2cc(C(F)(F)F)ccc2N1C(=O)OC(C)C | inactive | 
38 | Nc1nc(CC(=O)O)cs1 | inactive | 
39 | C=CCCCCCC | inactive | 
40 | CC(C)(C)c1ccc(OCC2CO2)cc1 (stereo not given) | inactive | 
